According to PubChem BioAssay (NCI):
Compounds without any hit were thinned out: in the full panel of roughly 79,000, 15% have a hit. Unmarked numbers belong to inactive results. Active and inactive are the calls of the source. Rule as the data show it: active = growth inhibition above about 70%; inactive = the rest.

Tests used:
[1] = NCI Yeast Anticancer Drug Screen. Data for the rad50 strain (AID 155);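 also: 0% = growth of vehicle-only cultures of the same strain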; details: S. cerevisiae rad50 strain growth inhibition, active compounds read high
In short: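 Relative growth inhibition (compound vs vehicle) was measured in yeast with a defined repair-gene alteration.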

[2] = NCI Yeast Anticancer Drug Screen. Data for the mec2-1 strain (AID 157); details: S. cerevisiae mec2-1 strain, active compounds read high
In short: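 Test agents were screened against the mec2-1 yeast strain, with defined DNA repair or cell cycle alteration. Growth was scored as inhibition against vehicle-only controls.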

[3] = NCI Yeast Anticancer Drug Screen. Data for the sgs1 mgt1 strain (AID 161);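 also: 0% = growth of cultures given vehicle only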; details: S. cerevisiae sgs1 mgt1 strain, active compounds read high
In short: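 Mutant yeast exposed to compound; growth scored against vehicle-only wells.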

[4] = NCI Yeast Anticancer Drug Screen. Data for the cln2 rad14 strain (AID 165);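 also: 0% = growth equal to vehicle treated cultures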; details: S. cerevisiae cln2 rad14 strain, active compounds read high
In short: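 Growth of compound-exposed yeast (cln2 rad14 genotype) measured and expressed as inhibition relative to vehicle.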

[5] = NCI Yeast Anticancer Drug Screen. Data for the bub3 strain (AID 167); details: S. cerevisiae bub3 mutant strain, active compounds read high
In short: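 Screening used yeast with an engineered genetic alteration affecting cell cycle control. Compound-exposed cultures were compared with vehicle cultures, and reduced growth was taken as inhibition.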

[6] = NCI Yeast Anticancer Drug Screen. Data for the mlh1 rad18 strain (AID 175); details: S. cerevisiae mlh1 rad18 strain growth inhibition, active compounds read high
In short: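 In this whole-cell yeast screen, a strain with altered DNA damage repair is challenged with compound, and its growth is measured against matched vehicle-treated controls.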

[7] = at 5.0 µM (retest, dose inferred, filed as 0.5)
[8] = at 50.0 µM (retest, dose inferred, filed as 5.0)

Compound `CC(/C=C/c1ccc(Cl)cc1)=N\NC(N)=S` has a growth inhibition [1, 7] of 11%, a growth inhibition [1, 8] of 44% and a growth inhibition ([1]; at 50.0 µM) of 68.2%. For the same compound, the growth inhibition [2, 7] was -1%, the growth inhibition [2, 8] was 29% and the growth inhibition ([2]; at 50.0 µM) was 69%. The growth inhibition [3, 7] was 1%, the growth inhibition [3, 8] was 59% and the growth inhibition ([3]; at 50.0 µM) was 49.4%. The growth inhibition [4, 7] was 12%, the growth inhibition [4, 8] was 32% and the growth inhibition ([4]; at 50.0 µM) was 47.1%. It also gave a growth inhibition [5, 7] of 1%, a growth inhibition [5, 8] of 38% and a growth inhibition ([5]; at 50.0 µM) of 50%. For the same compound, the growth inhibition [6, 7] was 16%, the growth inhibition [6, 8] was 54% and the growth inhibition ([6]; at 50.0 µM) was 60.5%.
For `CC(C)(CC(=O)NNc1ccccc1)C(=O)O`, the growth inhibition [1, 7] was 7%, the growth inhibition [1, 8] was 72% (active) and the growth inhibition ([1]; at 50.0 µM) was 57.6%. The growth inhibition [2, 7] was 4%, the growth inhibition [2, 8] was 61% and the growth inhibition ([2]; at 50.0 µM) was 20.2%. The growth inhibition [3, 7] was 14%, the growth inhibition [3, 8] was 60% and the growth inhibition ([3]; at 50.0 µM) was 72% (active). For the same compound, the growth inhibition [4, 7] was 19%, the growth inhibition [4, 8] was 82% (active) and the growth inhibition ([4]; at 50.0 µM) was 79.2% (active). For the same compound, the growth inhibition [5, 7] was 22%, the growth inhibition [5, 8] was 94% (active) and the growth inhibition ([5]; at 50.0 µM) was 89.5% (active). The growth inhibition [6, 7] was 32%, the growth inhibition [6, 8] was 95% (active) and the growth inhibition ([6]; at 50.0 µM) was 85.8% (active).
Compound `O=C(NCC#CCO)C(F)(F)F` has a growth inhibition [1, 7] of -15%, a growth inhibition [1, 8] of -1% and a growth inhibition ([1]; at 50.0 µM) of -0.9%. For the same compound, the growth inhibition [2, 7] was -14%, the growth inhibition [2, 8] was -18% and the growth inhibition ([2]; at 50.0 µM) was 13.2%. It also gave a growth inhibition [3, 7] of -3%, a growth inhibition [3, 8] of -8% and a growth inhibition ([3]; at 50.0 µM) of 11.7%. The growth inhibition [4, 7] was 3%, the growth inhibition [4, 8] was 9% and the growth inhibition ([4]; at 50.0 µM) was 47.8%. It also gave a growth inhibition [5, 7] of -21%, a growth inhibition [5, 8] of -5% and a growth inhibition ([5]; at 50.0 µM) of 11.1%. It also gave a growth inhibition [6, 7] of -5%, a growth inhibition [6, 8] of -10% and a growth inhibition ([6]; at 50.0 µM) of 45.1%.
Compound `CC1(C)C2CCC(C2)C1OC(=O)c1ccccc1C(=O)O` (stereo unspecified) has a growth inhibition [1, 7] of -7%, a growth inhibition [1, 8] of 11% and a growth inhibition ([1]; at 50.0 µM) of 1.45%. It also gave a growth inhibition [2, 7] of -2%, a growth inhibition [2, 8] of 0% and a growth inhibition ([2]; at 50.0 µM) of 12.9%. For the same compound, the growth inhibition [3, 7] was -5%, the growth inhibition [3, 8] was 6% and the growth inhibition ([3]; at 50.0 µM) was -6.05%. The growth inhibition [4, 7] was 10%, the growth inhibition [4, 8] was 15% and the growth inhibition ([4]; at 50.0 µM) was 76.2% (active). The growth inhibition [5, 7] was -2%, the growth inhibition [5, 8] was 26% and the growth inhibition ([5]; at 50.0 µM) was 71% (active). The growth inhibition [6, 7] was -21%, the growth inhibition [6, 8] was 6% and the growth inhibition ([6]; at 50.0 µM) was 32.7%.
For `O=C(O)CC(NC(=O)CP(=O)(O)O)C(=O)O.[NH-]C1CCCCC1[NH-].[Pt+2]` (stereo unspecified), the growth inhibition [1, 7] was 30%, the growth inhibition [1, 8] was 24% and the growth inhibition ([1]; at 50.0 µM) was -2.95%. It also gave a growth inhibition [2, 7] of 2%, a growth inhibition [2, 8] of 3% and a growth inhibition ([2]; at 50.0 µM) of -27.1%. For the same compound, the growth inhibition [3, 7] was 26%, the growth inhibition [3, 8] was 11% and the growth inhibition ([3]; at 50.0 µM) was -27.9%. It also gave a growth inhibition [4, 7] of 22%, a growth inhibition [4, 8] of 16% and a growth inhibition ([4]; at 50.0 µM) of 20.8%. For the same compound, the growth inhibition [5, 7] was 18%, the growth inhibition [5, 8] was 23% and the growth inhibition ([5]; at 50.0 µM) was -12.2%. For the same compound, the growth inhibition [6, 7] was 18%, the growth inhibition [6, 8] was 2% and the growth inhibition ([6]; at 50.0 µM) was -23.1%.
With `Cc1ccc(/C=C2\CCCC(CN3CCCCC3)C2=O)cc1` (stereo unspecified) the growth inhibition [1, 7] was 23%, the growth inhibition [1, 8] was 99% (active) and the growth inhibition ([1]; at 50.0 µM) was 75% (active). The growth inhibition [2, 7] was 34%, the growth inhibition [2, 8] was 99% (active) and the growth inhibition ([2]; at 50.0 µM) was 83% (active). For the same compound, the growth inhibition [3, 7] was 30%, the growth inhibition [3, 8] was 99% (active) and the growth inhibition ([3]; at 50.0 µM) was 87.8% (active). For the same compound, the growth inhibition [4, 7] was 45%, the growth inhibition [4, 8] was 98% (active) and the growth inhibition ([4]; at 50.0 µM) was 73.3% (active). The growth inhibition [5, 7] was 37%, the growth inhibition [5, 8] was 99% (active) and the growth inhibition ([5]; at 50.0 µM) was 89.3% (active). The growth inhibition [6, 7] was 32%, the growth inhibition [6, 8] was 99% (active) and the growth inhibition ([6]; at 50.0 µM) was 90% (active).
`CCOc1c(N=Nc2ccccc2OC)c(-c2ccccc2)nn1C(N)=S` gave a growth inhibition [1, 7] of 10%, a growth inhibition [1, 8] of 38% and a growth inhibition ([1]; at 50.0 µM) of 67%. It also gave a growth inhibition [2, 7] of 1%, a growth inhibition [2, 8] of 35% and a growth inhibition ([2]; at 50.0 µM) of 63%. For the same compound, the growth inhibition [3, 7] was 26%, the growth inhibition [3, 8] was 61% and the growth inhibition ([3]; at 50.0 µM) was 76.1% (active). For the same compound, the growth inhibition [4, 7] was -8%, the growth inhibition [4, 8] was 20% and the growth inhibition ([4]; at 50.0 µM) was 44%. It also gave a growth inhibition [5, 7] of -1%, a growth inhibition [5, 8] of 29% and a growth inhibition ([5]; at 50.0 µM) of 26.8%. It also gave a growth inhibition [6, 7] of 2%, a growth inhibition [6, 8] of 39% and a growth inhibition ([6]; at 50.0 µM) of 53.4%.
With `CCOc1cc(C(c2ccc(N(C)C)cc2)c2ccc(N(C)C)cc2)ccc1O` the growth inhibition [1, 7] was -1%, the growth inhibition [1, 8] was 26% and the growth inhibition ([1]; at 50.0 µM) was 36.2%. For the same compound, the growth inhibition [2, 7] was -1%, the growth inhibition [2, 8] was 52% and the growth inhibition ([2]; at 50.0 µM) was 44.8%. For the same compound, the growth inhibition [3, 7] was 0%, the growth inhibition [3, 8] was 54% and the growth inhibition ([3]; at 50.0 µM) was 74.2% (active). The growth inhibition [4, 7] was 2%, the growth inhibition [4, 8] was 52% and the growth inhibition ([4]; at 50.0 µM) was 84.1% (active). The growth inhibition [5, 7] was 8%, the growth inhibition [5, 8] was 79% (active) and the growth inhibition ([5]; at 50.0 µM) was 79.4% (active). It also gave a growth inhibition [6, 7] of 0%, a growth inhibition [6, 8] of 42% and a growth inhibition ([6]; at 50.0 µM) of 59.5%.
For `O=C(NC1=C(Cl)C(=O)c2ccccc2C1=O)C(=O)C(C(=O)c1ccc2ccccc2c1)C1OC(=O)c2ccccc21` (stereo unspecified), the growth inhibition [1, 7] was 33%, the growth inhibition [1, 8] was 85% (active) and the growth inhibition ([1]; at 50.0 µM) was 89.8% (active). For the same compound, the growth inhibition [2, 7] was 16%, the growth inhibition [2, 8] was 59% and the growth inhibition ([2]; at 50.0 µM) was 63.5%. For the same compound, the growth inhibition [3, 7] was 30%, the growth inhibition [3, 8] was 98% (active) and the growth inhibition ([3]; at 50.0 µM) was 88.5% (active). The growth inhibition [4, 7] was 20%, the growth inhibition [4, 8] was 95% (active) and the growth inhibition ([4]; at 50.0 µM) was 88.1% (active). The growth inhibition [5, 7] was 22%, the growth inhibition [5, 8] was 99% (active) and the growth inhibition ([5]; at 50.0 µM) was 85.3% (active). The growth inhibition [6, 7] was 26%, the growth inhibition [6, 8] was 83% (active) and the growth inhibition ([6]; at 50.0 µM) was 88.8% (active).
`C=CC[P+](CC[P+](CC=C)(c1ccccc1)c1ccccc1)(c1ccccc1)c1ccccc1` gave a growth inhibition [1, 7] of -2%, a growth inhibition [1, 8] of -3% and a growth inhibition ([1]; at 50.0 µM) of 2.6%. The growth inhibition [2, 7] was -1%, the growth inhibition [2, 8] was -4% and the growth inhibition ([2]; at 50.0 µM) was -0.25%. For the same compound, the growth inhibition [3, 7] was -2%, the growth inhibition [3, 8] was 1% and the growth inhibition ([3]; at 50.0 µM) was 16.6%. For the same compound, the growth inhibition [4, 7] was -5%, the growth inhibition [4, 8] was -10% and the growth inhibition ([4]; at 50.0 µM) was -31.6%. The growth inhibition [5, 7] was -3%, the growth inhibition [5, 8] was -3% and the growth inhibition ([5]; at 50.0 µM) was 6.8%. The growth inhibition [6, 7] was 1%, the growth inhibition [6, 8] was -1% and the growth inhibition ([6]; at 50.0 µM) was 52.2%.
With `N#CC1CCCC(Cc2ccccc2)(c2ccccc2)C1=O` (stereo unspecified) the growth inhibition [1, 7] was -4%, the growth inhibition [1, 8] was 93% (active) and the growth inhibition ([1]; at 50.0 µM) was 98.8% (active). The growth inhibition [2, 7] was -3%, the growth inhibition [2, 8] was 95% (active) and the growth inhibition ([2]; at 50.0 µM) was 98.1% (active). The growth inhibition [3, 7] was -2%, the growth inhibition [3, 8] was 95% (active) and the growth inhibition ([3]; at 50.0 µM) was 98.3% (active). For the same compound, the growth inhibition [4, 7] was -1%, the growth inhibition [4, 8] was 70% (active) and the growth inhibition ([4]; at 50.0 µM) was 95% (active). For the same compound, the growth inhibition [5, 7] was 10%, the growth inhibition [5, 8] was 96% (active) and the growth inhibition ([5]; at 50.0 µM) was 98.7% (active). The growth inhibition [6, 7] was -6%, the growth inhibition [6, 8] was 96% (active) and the growth inhibition ([6]; at 50.0 µM) was 97.6% (active).
With `O=C1NC(CSSCC2NC(=O)N(c3ccccc3)C2=O)C(=O)N1c1ccccc1` (stereo unspecified) the growth inhibition [1, 7] was 8%, the growth inhibition [1, 8] was 94% (active) and the growth inhibition ([1]; at 50.0 µM) was 87.9% (active). For the same compound, the growth inhibition [2, 7] was 11%, the growth inhibition [2, 8] was 97% (active) and the growth inhibition ([2]; at 50.0 µM) was 58.9%. The growth inhibition [3, 7] was 16%, the growth inhibition [3, 8] was 99% (active) and the growth inhibition ([3]; at 50.0 µM) was 93.6% (active). For the same compound, the growth inhibition [4, 7] was 1%, the growth inhibition [4, 8] was 90% (active) and the growth inhibition ([4]; at 50.0 µM) was 58.1%. For the same compound, the growth inhibition [5, 7] was 4%, the growth inhibition [5, 8] was 98% (active) and the growth inhibition ([5]; at 50.0 µM) was 55.5%. The growth inhibition [6, 7] was 8%, the growth inhibition [6, 8] was 96% (active) and the growth inhibition ([6]; at 50.0 µM) was 95.2% (active).
